The source made the active and inactive calls. Unless noted, no rule for the calls is given here.
What was measured:
[1] = anti-His antibody binders, primary screen, artefact control for SMM control protein annotation, biochemical, small-molecule microarray, 635 nm fluorescence (AID 1128); settings: anti-His Alexa647 antibody binding, higher = more signal;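 also: score merges feature fluorescence with signal-to-noise for each printed compound spot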
[2] = system: Human papillomavirus type 1a E7 protein (residues 1-88); test: HPV1a E7 small-molecule binders, primary screen, biochemical, small-molecule microarray, residues 1-88, 635 nm (AID 1129); settings: small-molecule microarray binding, fluorescence 635 nm; higher = more signal
[3] = target: Focal adhesion kinase 1 (Homo sapiens) (UniProt Q05397); test: small-molecule microarray binders of FAK, primary screen, biochemical, 635/667 nm fluorescence, BSA, DTT (AID 1130); settings: PTK2 binding, 635 nm fluorescence, higher = more signal;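 also: composite of spot emission at 667 nm and signal to noise over triplicate slides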
Chain of Focal adhesion kinase 1 (Homo sapiens) (Q05397 whole entry, looked up): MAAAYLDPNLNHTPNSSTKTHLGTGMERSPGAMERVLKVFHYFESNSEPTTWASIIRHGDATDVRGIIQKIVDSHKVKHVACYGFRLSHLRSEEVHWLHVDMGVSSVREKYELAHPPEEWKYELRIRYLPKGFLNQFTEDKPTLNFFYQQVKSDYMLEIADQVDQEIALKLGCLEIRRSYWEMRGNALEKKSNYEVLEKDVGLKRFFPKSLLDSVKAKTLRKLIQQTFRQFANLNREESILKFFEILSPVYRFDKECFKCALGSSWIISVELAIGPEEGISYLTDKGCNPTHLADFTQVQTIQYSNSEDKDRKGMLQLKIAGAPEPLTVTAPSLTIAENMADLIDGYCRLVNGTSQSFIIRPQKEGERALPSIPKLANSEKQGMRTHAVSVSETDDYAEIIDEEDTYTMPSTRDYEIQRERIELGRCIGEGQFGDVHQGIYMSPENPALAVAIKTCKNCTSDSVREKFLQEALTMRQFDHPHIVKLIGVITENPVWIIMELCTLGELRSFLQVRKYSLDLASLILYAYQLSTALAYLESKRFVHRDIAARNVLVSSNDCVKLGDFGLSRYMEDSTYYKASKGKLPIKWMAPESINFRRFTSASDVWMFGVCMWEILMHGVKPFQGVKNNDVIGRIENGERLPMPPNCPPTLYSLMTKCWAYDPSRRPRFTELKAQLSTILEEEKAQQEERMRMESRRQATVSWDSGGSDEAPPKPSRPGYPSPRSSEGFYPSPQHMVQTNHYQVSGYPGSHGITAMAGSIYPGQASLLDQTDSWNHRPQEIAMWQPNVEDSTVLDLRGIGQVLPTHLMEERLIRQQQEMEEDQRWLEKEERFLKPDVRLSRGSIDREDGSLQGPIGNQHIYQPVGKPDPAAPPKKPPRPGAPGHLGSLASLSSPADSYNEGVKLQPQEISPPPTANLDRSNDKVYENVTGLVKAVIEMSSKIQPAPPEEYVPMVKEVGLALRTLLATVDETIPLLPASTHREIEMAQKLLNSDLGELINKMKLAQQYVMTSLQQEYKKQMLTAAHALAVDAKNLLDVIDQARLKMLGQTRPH

[4] = system: Fibrinogen (Alexa647-labelled); test: fibrinogen binders on compound microarrays, profiling panel, artefact control for SMM control-protein annotation, biochemical, small-molecule microarray, 635/667 nm fluorescence (AID 1131); settings: fibrinogen-A647 binding fluorescence, higher = more signal;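 also: z-score merges 667 nm fluorescence with per-spot signal-to-noise over triplicate slides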
[5] = target: Follistatin (Homo sapiens) (UniProt P19883); test: follistatin binders on small-molecule microarrays, primary screen, biochemical, small-molecule microarray, 635/667 nm fluorescence (AID 1132); settings: FST binding, 635 nm fluorescence, higher = more signal
Chain of Follistatin (Homo sapiens) (P19883 whole entry, looked up): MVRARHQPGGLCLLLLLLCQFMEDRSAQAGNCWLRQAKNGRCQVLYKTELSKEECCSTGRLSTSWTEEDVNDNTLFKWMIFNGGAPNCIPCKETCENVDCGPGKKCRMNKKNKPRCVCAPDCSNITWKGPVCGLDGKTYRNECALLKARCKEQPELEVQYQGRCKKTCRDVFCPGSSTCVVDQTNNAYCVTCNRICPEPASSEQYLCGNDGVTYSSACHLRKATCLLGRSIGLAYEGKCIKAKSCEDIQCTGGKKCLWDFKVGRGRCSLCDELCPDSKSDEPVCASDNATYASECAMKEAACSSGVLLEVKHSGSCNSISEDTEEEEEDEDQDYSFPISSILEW

[6] = target: Fibroblast growth factor 2 (Homo sapiens) (UniProt P09038); test: FGF2 binders on small-molecule microarrays, primary screen, biochemical, small-molecule microarray, 635/667 nm fluorescence (AID 1133); settings: small-molecule microarray binding, FGF2, fluorescence 635/667; higher = more signal
Chain of Fibroblast growth factor 2 (Homo sapiens) (P09038 whole entry, looked up): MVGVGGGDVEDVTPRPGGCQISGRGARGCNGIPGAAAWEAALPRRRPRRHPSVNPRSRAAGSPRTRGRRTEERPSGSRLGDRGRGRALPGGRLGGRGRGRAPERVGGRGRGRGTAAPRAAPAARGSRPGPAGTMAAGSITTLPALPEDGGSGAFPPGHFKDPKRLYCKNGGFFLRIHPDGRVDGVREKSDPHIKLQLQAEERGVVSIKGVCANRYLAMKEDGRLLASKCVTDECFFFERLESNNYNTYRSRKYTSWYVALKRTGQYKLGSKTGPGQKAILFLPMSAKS

[7] = mitochondrial membrane potential change in A549 cells, profiling panel, cell-based, JC-1 fluorescence, basal, 24 h, 100 nL (AID 1138); settings: higher = more signal;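 also: A549 lung adenocarcinoma cells under basal conditions with no added stimulus; test concentration not given here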
Lefty1 = Lefty1 binders on small-molecule microarrays, primary screen, biochemical, small-molecule microarray, 635/667 nm fluorescence (AID 1139); settings: small-molecule microarray binding, fluorescence 635/667; higher = more signal
[8] = system: wheat germ agglutinin (Triticum aestivum), Alexa647-labelled; test: wheat germ agglutinin binders on compound microarrays, profiling panel, artefact control for SMM control-protein annotation, biochemical, small-molecule microarray, 635/667 nm fluorescence (AID 1140); settings: WGA-A647 binding, 635 nm fluorescence, higher = more signal;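 also: score merges 667 nm feature emission with signal to noise over triplicate slides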
[9] = target: Luciferin 4-monooxygenase (Photinus pyralis) (UniProt P08659); test: firefly luciferase enzyme inhibitors, primary screen, biochemical, luminescence, purified enzyme, 2006 set (AID 1141); settings: SteadyGlo luminescence, 30 min, higher = more signal, called active from +8 up or from −8 down;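 also: cell-free assay with purified firefly luciferase at 100 ng per well in PBS; test concentration not given here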
Chain of Luciferin 4-monooxygenase (Photinus pyralis) (P08659 whole entry, looked up): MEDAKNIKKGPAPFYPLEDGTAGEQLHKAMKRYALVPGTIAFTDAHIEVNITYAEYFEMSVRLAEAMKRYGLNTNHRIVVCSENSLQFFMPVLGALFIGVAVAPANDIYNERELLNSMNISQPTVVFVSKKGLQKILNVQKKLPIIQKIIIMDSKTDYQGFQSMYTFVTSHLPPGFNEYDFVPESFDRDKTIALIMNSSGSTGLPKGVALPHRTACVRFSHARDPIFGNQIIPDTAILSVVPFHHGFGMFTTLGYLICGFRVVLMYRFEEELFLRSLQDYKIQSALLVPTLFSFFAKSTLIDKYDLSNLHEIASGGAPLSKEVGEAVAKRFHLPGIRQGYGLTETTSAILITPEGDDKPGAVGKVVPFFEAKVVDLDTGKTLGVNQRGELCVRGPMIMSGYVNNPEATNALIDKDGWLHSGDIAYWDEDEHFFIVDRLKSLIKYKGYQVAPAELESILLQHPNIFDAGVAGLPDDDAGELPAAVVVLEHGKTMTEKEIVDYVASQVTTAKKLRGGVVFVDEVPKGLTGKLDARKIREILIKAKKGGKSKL

[10] = system: Wnt5a (protein binding on small-molecule microarray); test: Wnt5a binders on small-molecule microarray, primary screen, biophysical, 635/667 nm fluorescence (AID 1142); settings: 635 nm fluorescence, higher = more signal;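 also: fluorescence read at 667 nm with signal to noise per printed feature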
[11] = cell viability in Huh7 cells, primary screen, cytotoxicity control for HCV replication inhibitor project, CellTiter-Glo luminescence, basal, 48 h (AID 1143); settings: Huh7 HCV replicon, higher = more signal, called active from +8 up or from −8 down;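 also: Huh7 hepatoma cells carrying a hepatitis C replication reporter with no stimulus; test concentration not given here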
[12] = P. aeruginosa biofilm formation inhibitors, primary screen, PAO1 strain, BacTiter-Glo luminescence, LB-PBS (AID 1144); settings: 12 h, higher = more signal
[13] = CREB reporter modulators without forskolin, primary screen, cell-based, PC12, CRE-LacZ reporter, unstimulated (AID 1145); settings: no forskolin, luminescence, 4.5 h, higher = more signal, called active from +8 up or from −8 down
[14] = CREB reporter modulators under forskolin, primary screen, cell-based, PC12, CRE-LacZ reporter, forskolin-stimulated (AID 1146); settings: luminescence, 4.5 h, higher = more signal, called active from +8 up or from −8 down;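 also: PC12 cells with 6xCRE LacZ reporter stimulated by forskolin 10 µM; beta-galactosidase reporter signal reflecting CREB driven transcription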
[15] = target: Streptavidin (Streptomyces avidinii) (UniProt P22629); test: streptavidin binders on small-molecule microarray, primary screen, artefact control for SMM compound annotation, biophysical, 635/667 nm fluorescence (AID 1147); settings: streptavidin binding, higher = more signal;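 also: signal reflects streptavidin binding to arrayed compounds as a control protein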
Chain of Streptavidin (Streptomyces avidinii) (P22629 whole entry, looked up): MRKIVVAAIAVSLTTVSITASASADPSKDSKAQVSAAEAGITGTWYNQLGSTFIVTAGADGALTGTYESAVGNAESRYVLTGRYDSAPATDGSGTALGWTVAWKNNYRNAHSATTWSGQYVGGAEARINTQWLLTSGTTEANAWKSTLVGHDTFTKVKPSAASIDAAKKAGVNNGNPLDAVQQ

[16] = small-molecule binders of probe aInhba, primary screen, biochemical, small-molecule microarray, 635/667 nm fluorescence (AID 1148); settings: higher = more signal;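 also: score merges 667nm spot fluorescence with signal-to-noise for antibody binding to printed compounds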
Torsin-1A (Homo sapiens) [17] = target: Torsin-1A (Homo sapiens) (UniProt O14656); test: torsin A binders from cell lysate, primary screen, small-molecule microarray, wild-type, 635/667 nm (AID 1149); settings: COS7 hTOR1A-WT lysate, 635 nm fluorescence, higher = more signal
Chain of Torsin-1A (Homo sapiens) (O14656 whole entry, looked up): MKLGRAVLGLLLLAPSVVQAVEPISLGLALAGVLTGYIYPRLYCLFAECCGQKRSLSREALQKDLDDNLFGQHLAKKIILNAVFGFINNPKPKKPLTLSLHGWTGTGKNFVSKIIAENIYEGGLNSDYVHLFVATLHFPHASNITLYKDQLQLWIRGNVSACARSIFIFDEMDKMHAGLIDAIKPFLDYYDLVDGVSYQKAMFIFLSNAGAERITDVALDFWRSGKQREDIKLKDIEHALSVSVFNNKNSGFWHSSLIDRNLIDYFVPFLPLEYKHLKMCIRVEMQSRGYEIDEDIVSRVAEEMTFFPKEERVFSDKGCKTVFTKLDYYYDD

Torsin-1A (Homo sapiens) [18] = target: Torsin-1A (Homo sapiens) (UniProt O14656); test: small-molecule binders of mutant TOR1A in lysate, primary screen, cell lysate, small-molecule microarray, COS7 lysate, 635/667 nm fluorescence (AID 1150); settings: COS7 hTOR1A mutant lysate, 635 nm fluorescence, higher = more signal;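 also: score pools 667 nm emission and signal to noise measuring lysate protein binding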
[19] = system: Sonic hedgehog protein (Shh); test: small-molecule binders of Shh protein, primary screen, biochemical, small-molecule microarray, 635/667 nm fluorescence (AID 1151); settings: small-molecule microarray binding, 635 nm fluorescence; higher = more signal;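 also: Shh protein binding to compounds spotted on small-molecule microarray slides; score combines spot fluorescence intensity with signal-to-noise across triplicate slides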

Row | SMILES | composite z-score [1] | composite z-score [2] | composite z-score [3] | composite z-score [4] | composite z-score [5] | composite z-score [6] | z-score [7] | composite z-score (Lefty1) | composite z-score [8] | z-score [9] | composite z-score [10] | z-score [11] | z-score [12] | z-score [13] | z-score [14] | composite z-score [15] | composite z-score [16] | composite z-score (Torsin-1A (Homo sapiens) [17]) | composite z-score (Torsin-1A (Homo sapiens) [18]) | composite z-score [19]
1 | CO[C@H]1O[C@H](CO)[C@@H](OC(=O)Nc2cccc(F)c2)[C@H](OC(=O)Nc2ccccc2-c2ccccc2)[C@@H]1OC(=O)Nc1ccccc1-c1ccccc1 | 1.61 | 1.25 | 0.797 | 1 | 1.09 | 0.205 | -1.16 | 0.102 | 1.11 | 0.923 (inactive) | 0.21 | -5.49 (inactive) | -0.579 (inactive) | 0.306 (inactive) | 0.0811 (inactive) | 1.88 | 0.212 | 0.838 | 0.886 | 0.667
2 | COCCOC(=O)N1C(=O)[C@@]2(c3cc(C#CC4(O)CCCCCC4)ccc31)[C@H](c1ccc(O)cc1)N1[C@H](c3ccccc3)[C@H](c3ccccc3)OC(=O)[C@H]1[C@@H]2C(=O)N1CCc2cc(OC)c(OC)cc2C1 | -0.083 | -0.183 | 0.462 | -1.69 | -0.792 | -0.505 | -0.506 | -0.625 | 0.663 | 0.503 (inactive) | -0.445 | -2.45 (inactive) | -1.73 (inactive) | -1.7 (inactive) | -0.805 (inactive) | -1.33 | -0.176 | -0.576 | -0.0551 | -0.649
3 | C=CCC(OC(C)=O)[C@@H]1[C@@H](N(Cc2cc3ccccc3o2)C(=O)c2ccc(C)cc2)c2cc(OCCCO)ccc2N1C(=O)c1ccc(-c2ccccc2)cc1 (stereo not given in full) | -0.277 | 0.0357 | 0.13 | 0.122 | 0.714 | -0.206 | 0.291 | 0.239 | 0.107 | 0.352 (inactive) | -0.221 | -2.92 (inactive) | -2.16 (inactive) | 2.76 (inactive) | -1.12 (inactive) | 0.0073 | 0.295 | 0.308 | -0.264 | 0.158
4 | COc1ccc([Si](C)(C)[C@@H]2[C@@H](CCn3cc([C@H](O)c4ccccc4)nn3)O[C@]3(C(=O)N(C)c4ccccc43)[C@H]2C)cc1 | 0.214 | 0.991 | 0.227 | -0.892 | 0.0274 | 0.283 | -0.0374 | 0.57 | 0.0783 | 0.431 (inactive) | 0.0302 | -3.85 (inactive) | 0.317 (inactive) | 1.72 (inactive) | -1.26 (inactive) | -0.0794 | -0.0465 | -0.507 | -0.0593 | -0.103
5 | CCN(CC)c1ccc(N2CC=CC34O[C@@H]5/C=C\CCCOC(=O)C5[C@H]3C(=O)N(CCCO)[C@@H]4C2=O)cc1 (stereo not given in full) | 1.54 | -0.231 | -0.426 | -0.928 | -1.05 | -0.942 | 0.614 | -0.5 | -0.137 | -0.826 (inactive) | -0.674 | 0.273 (inactive) | 2.24 (inactive) | -0.212 (inactive) | -0.473 (inactive) | -1.12 | -0.157 | -1.94 | -1.45 | -0.18
6 | Cc1ccccc1/C=C/C=O | -0.0248 | -1.29 | -0.3 | -2.75 | -0.0561 | -0.134 | 0.795 | -0.234 | -0.604 | 0.702 (inactive) | -0.373 | -0.042 (inactive) | -0.242 (inactive) | -0.204 (inactive) | 0.834 (inactive) | -0.943 | -0.137 | -1.41 | -0.62 | -0.0373
7 | Cc1ccc(N2C(=O)c3ccccc3[C@@H](C(=O)NCC(C)C)[C@@H]2c2ccc(CO)cc2)nc1 | 0.0133 | -0.871 | -0.451 | -0.877 | -0.186 | -0.246 | 0.738 | -0.609 | -0.674 | -0.663 (inactive) | -0.0957 | -0.308 (inactive) | 0.504 (inactive) | -0.295 (inactive) | 0.892 (inactive) | -1.45 | -0.231 | -1.67 | -1.47 | -0.0902
8 | COCCOC(=O)N1C(=O)[C@@]2(c3cc(C#CC4=CCCCC4)ccc31)[C@H](C(=O)N1CCN(c3ncccn3)CC1)[C@H]1C(=O)O[C@H](c3ccccc3)[C@H](c3ccccc3)N1[C@@H]2c1ccc(OCCO)cc1 | 1.07 | 1.16 | 0.31 | 0.229 | 1.29 | 1.59 | -1.01 | 1.03 | 0.232 | -1.03 (inactive) | 0.572 | -0.922 (inactive) | -0.38 (inactive) | -1.57 (inactive) | -0.0728 (inactive) | 0.832 | 0.471 | 0.804 | 0.606 | 1.04
9 | C=CCOC(=O)[C@@H]1[C@H]2C(=O)O[C@H](c3ccccc3)[C@H](c3ccccc3)N2[C@H](c2ccc(OCCOC(=O)[C@H]3C[C@H]4C(=O)N[C@@H](CCCC[N+](C)(C)C)C(=O)N4[C@H]3c3cccc(OCCO)c3)cc2)[C@@]12C(=O)Nc1ccc(I)cc12 | 1.3 | 1.18 | 0.163 | 0.496 | 1.4 | 1.55 | -0.93 | 1.15 | 0.115 | -0.138 (inactive) | 0.662 | -0.693 (inactive) | -0.0854 (inactive) | 0.289 (inactive) | -0.464 (inactive) | 0.128 | 0.115 | 0.559 | 0.327 | 1.89
10 | COc1ccc(C#Cc2ccc3c(c2)[C@]2(C(=O)N3)[C@H](c3ccc(OCCO)cc3)N3[C@H](c4ccccc4)[C@H](c4ccccc4)OC(=O)[C@H]3[C@@H]2C(=O)Nc2nc3ccccc3s2)cc1 | 0.842 | 1.17 | 0.862 | 0.88 | 1.3 | 1.28 | -2.06 | 1.57 | 0.764 | -3.84 (inactive) | 0.603 | -2.92 (inactive) | -1.54 (inactive) | 0.918 (inactive) | -0.203 (inactive) | 1.07 | 0.143 | 1.15 | 0.564 | 1

— PubChem BioAssay
